# High-throughput results as filed in PubChem BioAssay.
# JMJD2A Tudor = qHTS Assay for Inhibitors of JMJD2A-Tudor Domain; Potency, µM (series often up to 114 µM), for inactives: at the highest dose activity change, negative = inhibition, usual class: inhibitors; AlphaScreen JMJD2A-Tudor / H3K4me3 peptide binding; 4.4% of 390,000 active; Lysine-specific demethylase 4A (Homo sapiens), O75164; also: % is scaled to controls: 0 for no effect and ±100 for the full control effect; nearly all actives have a fitted effect of over 50% in size
# BAZ2B inh = qHTS Assay for Inhibitors of BAZ2B. Potency, µM (top dose mostly 114 µM), for the others: at the top dose activity change, negative = inhibition, usual class: inhibitors. 4.4% of 360,000 active. AlphaScreen BAZ2B-H3K14Ac peptide displacement; also: % is scaled to controls: 0 for no effect and ±100 for the full control effect; nearly all actives have a fitted effect of over 60% in size
#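 AlphaScreen displacement of biotin-H3(5-23)K14Ac peptide (50 nM final) from BAZ2B (50 nM final) in PBS pH 7.4, 0.01% Tween-20; complex preformed 30 min RT, then compounds (top 110 uM) 30 min RT, beads 20 min dark.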
# L3MBTL1 inh = qHTS Assay for the Inhibitors of L3MBTL1. Potency, µM (doses to about 57.1 µM), without a hit: at the top dose activity, negative = inhibition, hits mostly inhibitors. AlphaScreen L3MBTL1–H3K9me1 peptide binding. AID 485360, 2010. Lethal(3)malignant brain tumor-like protein 1 (Homo sapiens), Q9Y468. 0.66% of 230,000 active; also: % is scaled to controls: 0 for no effect and ±100 for the full control effect; nearly all actives have a fitted effect of over 60% in size
#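 AlphaScreen proximity signal between nickel-chelate acceptor and streptavidin donor beads (final 10 ug/mL) reports binding of 50 nM L3MBTL1 to 75 nM biotin-H3 K9me1 peptide; complex incubated with compounds 30 min at room temperature; cefsulodin titration as control.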
# Sfp inh = qHTS Assay for Inhibitors of Bacillus subtilis Sfp phosphopantetheinyl transferase (PPTase) | 4'-phosphopantetheinyl transferase ffp (Bacillus subtilis), Q9F4F7 | 3.5% of 310,000 active | Biochemical Sfp PPTase activity, qHTS | Potency, µM, for inactives: largest response in the series, negative = inhibition, actives largely listed as inhibitors;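 also: the enzyme is Sfp with the accession as filed and its product quenches rhodamine fluorescence; 0% = enzyme reaction without inhibitor and -100% = no enzyme wells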
#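 Compounds were incubated with enzyme (final 15 nM) for 15 min at room temperature before substrate addition started the reaction. Fluorescence at 525 nm excitation, 598 nm emission was recorded immediately and after 30 minutes.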
# G9a inh = qHTS Assay for Inhibitors of Histone Lysine Methyltransferase G9a | 8.8% of 350,000 active | G9a H3K9 monomethylation, AlphaScreen, 2 h | Potency, µM (titrated, usually from 102 µM), inactives show top-dose activity, negative = inhibition, actives largely listed as inhibitors | Histone-lysine N-methyltransferase EHMT2 (Homo sapiens), Q96KQ7; also: % is scaled to controls: 0 for no effect and ±100 for the full control effect; nearly all actives have a fitted effect of over 75% in size
# Target sequence (Q96KQ7 913-1193 limits assumed): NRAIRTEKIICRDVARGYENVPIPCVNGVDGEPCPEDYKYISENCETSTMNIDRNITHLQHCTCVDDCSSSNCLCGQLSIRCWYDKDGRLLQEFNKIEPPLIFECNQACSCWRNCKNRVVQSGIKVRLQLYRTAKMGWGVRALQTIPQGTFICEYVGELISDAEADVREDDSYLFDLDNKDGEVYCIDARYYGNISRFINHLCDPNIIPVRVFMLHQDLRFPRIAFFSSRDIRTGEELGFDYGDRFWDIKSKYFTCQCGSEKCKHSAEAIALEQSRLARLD
#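 AlphaScreen read-out: biotin-H3K9 peptide (500 nM) methylation by 20 nM enzyme with 20 uM SAM, 2 h at room temperature after 15 min compound preincubation; anti-monomethyl H3K9 antibody plus donor/acceptor beads, 10 min dark.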
# HP1b chromo inh = HTS for Inhibitors of HP1-beta Chromodomain Interactions with Methylated Histone Tails | 0.56% of 390,000 active | Chromobox protein homolog 1 (Homo sapiens), P83916 | Potency, µM (doses to about 114 µM), without a hit: at the highest dose activity change, negative = inhibition, usual class: inhibitors | AlphaScreen HP1-beta / biotin-H3K9me3 peptide binding; also: nearly all actives have a fitted effect of over 70% in size
# Target sequence (P83916 whole entry, looked up): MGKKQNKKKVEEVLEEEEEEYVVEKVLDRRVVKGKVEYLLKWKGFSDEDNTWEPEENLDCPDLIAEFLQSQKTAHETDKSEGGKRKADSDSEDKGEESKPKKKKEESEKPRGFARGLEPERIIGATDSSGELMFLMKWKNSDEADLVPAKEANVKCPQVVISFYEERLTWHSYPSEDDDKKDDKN
#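 HP1-beta protein (50 nM final) preincubated 30 min at room temperature with biotinylated H3(1-18)K9me3 peptide (50 nM) in PBS pH 7.4, 0.01% Tween-20, then compound added for 30 min. AlphaScreen streptavidin donor/nickel chelate acceptor beads (10 ug/mL final), 30 min dark, luminescence read.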
# * = called active by the depositor; ? = inconclusive; · = no result shown; [ ] = another dose, or the depositor's remark. Rows were chosen to be rich in hits. Some 12% of all compounds tested hit in one or more screens of this group. Calls follow the shape of the dose curve; as a rule, active = well fitted curve in the direction sought with a large enough effect; inconclusive = small, poorly fitted or top-dose-only effect, or another doubt; inactive = no such curve, though single readings can be large; an effect the other way counts as inactive or inconclusive. Potency is read from the fitted curve at half-maximal effect.
SMILES,JMJD2A Tudor,BAZ2B inh,L3MBTL1 inh,Sfp inh,G9a inh,HP1b chromo inh
O=C(Nc1cc(S(=O)(=O)N2CCOCC2)ccc1O)c1ccc2c(c1)S(=O)(=O)c1ccccc1C2=O,?,?,-3%,20µM*,4.5µM*,?
COc1ccc(/C=C2\CC/C(=C\c3ccc(OC)c(OC)c3)C2=O)cc1OC,?,20µM*,-11%,-20%,?,-22%
Cc1nn(S(=O)(=O)c2ccc(F)cc2)c(C)c1S(=O)(=O)N1CCOCC1,-12%,?,·,6%,35µM*,5%
CN1CCN(C(=O)CSc2nnc(COc3ccccc3)o2)CC1,-6%,-2%,·,-16%,40µM*,15%
CCOC(=O)C1=C(C2=CCCCC2)c2ccc(OC)cc2N(S(=O)(=O)C(F)(F)F)C1C(=O)OCC (stereo not given),-2%,·,1%,·,·,68%
N#Cc1ccc(/C=C/C(=O)c2ccco2)cc1,-1%,-3%,-21%,?,14µM*,32%
COc1ccccc1NC1=C(Cl)C(=O)N(c2ccccc2)C1=O,?,?,-15%,-2%,45µM*,-28%
O=C(c1cccc(F)c1)N1CCC2(CC1)CN(c1ccccc1)C2,·,·,·,-11%,5%[12.7 µM],·
O[C@@H]1CN(Cc2ccc(-n3cccn3)cc2)CC[C@H]1N1CCN(c2ccccc2F)CC1,-26%,-6%,-5%,5%,·,11%
CC(C)(C)NC(=O)CSc1nnc(NC(=O)CCn2cnc3ccccc3c2=O)s1,25µM*,10%,1%,1%,-4%[59 µM],21%
O=C(NCCCNC(=O)c1ccccc1F)c1ccco1,-3%,-8%,·,-7%,10%,26%
Cc1ccc(CNC(=O)CN2C(=O)CCc3cc(S(=O)(=O)N4CCCCC4)ccc32)cc1,-7%,0%,·,·,-2%[12.7 µM],27%
COc1ccc(C(=O)Nc2ccc(N3CCCC3)cc2)cc1Br,?,0%,-6%,-2%,40µM*,12%
Cc1ccc(S(=O)(=O)NN2C(=O)/C(=C/c3cccc(F)c3)SC2=S)cc1,-32%,?,·,-1%,20%[0.501 µM],2%
COc1ccc(CNC(=O)CC(c2ccc(OC)c(OC)c2)N2Cc3ccccc3C2=O)cc1 (stereo not given),-21%,1%,·,·,15%[59 µM],27%
CCOc1cc(/C=N/NS(=O)(=O)c2ccccc2)ccc1OS(=O)(=O)c1ccc(C)cc1,-17%,-11%,·,8%,11µM*,26%
O=C1NC(=Nc2ccccc2)CS1,-5%,3%,35%,-1%,3%[12.7 µM],16%
COc1ccc(C)cc1NC(=O)CCc1ccc(S(=O)(=O)N2CCOCC2)cc1,-13%,1%,0%,·,13%[59 µM],27%
Cc1ccc(NC(=O)Cn2nnc(C(=O)NCCc3ccccc3)c2N)cc1,-29%,-30%,·,·,?,24%
COc1ccc(-c2nnc(SC)nc2-c2ccc(OC)c([N+](=O)[O-])c2)cc1[N+](=O)[O-],2.5µM*,·,·,·,·,?
O=C(Nc1ccnc(-c2cccnc2)n1)c1cccc(Cl)c1Cl,-8%,-4%,-3%,5%,10%,13%
CCn1c(=O)c2c3c(sc2n(C)c1=O)CCC3,-6%,-2%,1%,3%,-26%,26%
